SMILES strings stand for the structures. The source made the active and inactive calls. The calls were made as follows: active = hit-call score of the fitted dose curve at least 0.9, where 1 is the maximum; inactive = score below 0.9.

Read-out in this assay: growth arrest and DNA damage 45 (GADD45B), GADD45B (gene 4616)
Briefly: LTEA_HepaRG_GADD45B: Life Technologies and Expression Analysis (LTEA) Assay for growth arrest and DNA damage 45 (GADD45B) using HepaRG (AID 2283461). The settings on record: mRNA level, 48 h; actives raise or lower the signal. The method, then: LTEA_HepaRG is a cell based, multiplexed-readout assay that uses HepaRG, a human liver cell line, with measurements taken at 48 hours after chemical dosing on a 96-well plate.LTEA_HepaRG_GADD45B is one of 102 assay component(s) measured in the LTEA HepaRG cell culture assay. It is a marker of Cell proliferation, survival, death.Data from the assay component LTEA_HepaRG_GADD45B was analyzed into 1 endpoint. This assay endpoint, LTEA_HepaRG_GADD45B, was analyzed with bidirectional fitting relative to DMSO as the negative control and baseline of activity. Using a type of inducible reporter, measures of mRNA induction for gain or loss-of-signal activity can be used to understand regulation of transcription factor activity. To generalize the intended target to other relatable targets, this assay endpoint is annotated to the mutagenicity response intended target family, where the subfamily is Cell proliferation, survival, death.
A total of 1060 chemcials from the ToxCast library were tested in eight-point concentration-response experiments. Cell culture and cytotoxicity assays were conducted at Thermo Fisher Scientific's Custom Services facility (Madison, WI). A single lot of human HepaRG cells (Thermo Fisher Scientific, Frederick, MD) was used for the cell culture experiments. 96-well format collagen type I coated plates of human HepaRG cells were prepared using established methods. Briefly, cryopreserved HepaRG cells were thawed, plated at a density of approximately 100,000 cells/well in HepaRG Thaw, Plate, and General Purpose media (HPRG770, Thermo Fisher Scientific), and incubated for 48 hours. 0.5% DMSO was selected as vehicle control to balance the requisite need of DMSO in HepaRG cultures to maintain differentiation (for example, baseline metabolism, proportions of hepatocytes vs. cholangiocytes), while enabling further hepatic receptor pathway activation (for example, PXR and CAR) in response to chemical exposure. 48 hours after plating, the culture medium was replaced with HepaRG Serum-Free Incudtion Media. Cells were exposed to each test chemical in duplicate and maintained in CO2 incubators for another 48 hours. Chemical plates were thawed to room temperature and 200x concentrations of treatment groups were prepared. 8-point conentration-reponse curves were made with the highest exposure at 100 uM, followed by half-log dilutions, all in 0.5% DMSO. Each test plate contained variouse controls, induction positive controls (1mM phenobarbital), cytotoxicity positive controls ([…] aflatoxin B1), vehicle controls (0.5% DMSO), and total lysis controls (0.5% DMSO). Cell morphology images were taken using an Essen IncuCyte FLR automated microscope, with six 96-well plates imaged in about 24 minutes. Images were captured and exported and JPEG files. Spent culture media was transfered to black-well plates for the LDH assay, and remaining media was sorted at -80 C for later use. Cells were treated with RLT buffer and frozen until shipped for gene expression analysis. Total RNA was isolated from the cell suspension in 75 uL of Buffer RLT (Qiagen, Germantown, MD 20874) by Quintiles/Expression Analysis (Durham, NC) using a custom isolation procedure. Total RNA from each plate well was transferred to a preamplification plate. Fluidigm's 96.96 Dynamic ArrayTM (Fluidigm, Amsterdam, the Netherlands) technology was used for gene expression analyses by quantitative reverse transcription polymerase chain reaction (qRT-PCR, performed by Quintiles/Expression Analysis, Durham, NC)89. Standard TaqManTM Assays (Applied Biosystems/ThermoFisher Scientific, Foster City, CA) were used to assess the expression of 93 genes selected based on their selectivity and sensitivity to important hepatic receptors known to be modulated by environmental chemicals; importance in human hepatocyte functionality; and hepatotoxicity. […]
For `CCC1(c2ccccc2)C(=O)N=C(O)NC1=O` (stereo not given), the compound was called inactive.

Turning to `CN(C)C(=O)Cl`, the outcome was inactive.

On to `ClC(Cl)c1ccccc1`, for which the result was inactive.

Consider `CC(Cl)(Cl)C(=O)O`, for which the call was inactive.

Regarding `O=P(Oc1ccccc1)(Oc1ccccc1)Oc1ccccc1`, the compound was called inactive.

Regarding `CCN(CC)c1ccccc1`, the result was inactive.

On to `CCNc1nc(Cl)nc(NC(C)(C)C)n1`, for which the call was inactive.

Turning to `c1cc2c3c(cccc3c1)CC2`, the result was inactive.

For `c1nc[nH]n1`, the compound was called inactive.

For `CCCCc1ccccc1`, the compound was called inactive.

In the case of `O=[N+]([O-])c1ccc(Cl)c(Cl)c1`, the outcome was inactive.

As for `Cc1cccc(N)c1`, the compound was called inactive.

Regarding `ClC1=C(Cl)C2(Cl)C3C(Cl)C(Cl)CC3C1(Cl)C2(Cl)Cl` (stereo not given), the outcome was inactive.

With `CCOC(=O)c1ccccc1C(=O)OCC`, the result was inactive.

Regarding `CCCN(CCC)c1c([N+](=O)[O-])cc(C(C)C)cc1[N+](=O)[O-]`, the call was inactive.

As for `O=C(O)C(Cl)Cl`, the compound was classed as inactive.

Regarding `O=[N+]([O-])c1ccccc1`, the outcome was inactive.

Take `COCCOCCO`: the compound was called inactive.

`Nc1ccc(Cl)cc1`: the compound was classed as inactive.

As to `CC(C)(C)OOC(C)(C)C`, the compound was called inactive.

Consider `CCCCCCCc1ccc(O)cc1`, for which the call was inactive.

Regarding `[N-]=[N+]=[N-]`, the call was inactive.

Regarding `CC(Cc1ccc(OCC(=O)O)cc1)NCC(O)c1csc(C(F)(F)F)n1` (stereo not given), the result was inactive.

For the compound `O=C(O)C1C(C(=O)O)C2(Cl)C(Cl)=C(Cl)C1(Cl)C2(Cl)Cl` (stereo not given), the compound was classed as inactive.

Regarding `Cc1ccc(N)cc1N`, the compound was called inactive.

With `Nc1cc2c3c(c1)C(c1ccccc1)=N[C@@H](NC(=O)c1cccnc1)C(=O)N3CC2`, the compound was classed as inactive.

On to `CCOP(=S)(OCC)SCSCC`, for which the call was inactive.

As for `CC(C)(C)c1ccc(O)cc1`, the compound was classed as inactive.

Take `OCC1CO1` (stereo not given): the result was inactive.

Regarding `Nc1ccc2ccccc2c1`, the compound was classed as inactive.

Take `CCCCN(CCCC)SN(C)C(=O)Oc1cccc2c1OC(C)(C)C2`: the compound was called inactive.

`c1ccc(OP(Oc2ccccc2)Oc2ccccc2)cc1`: the compound was classed as inactive.

Turning to `CCOc1ccc(C(C)(C)COCc2cccc(Oc3ccccc3)c2)cc1`, the compound was classed as inactive.

As to `ClC(Cl)(Cl)c1ccccc1`, the outcome was inactive.

`CCCCN(CCCC)N=O`: the call was inactive.

Take `Cc1ccc([N+](=O)[O-])cc1C`: the result was inactive.

In the case of `CCOP(=S)(Oc1ccc([N+](=O)[O-])cc1)c1ccccc1` (stereo not given), the compound was classed as inactive.

In the case of `CCOS(=O)(=O)OCC`, the compound was classed as inactive.

A word on the AC50: it is the concentration giving half of the maximal activity seen. With `c1ccc2c(c1)Nc1ccccc1S2`, the AC50 is 85.3 µM (active).

With `O=P1(N(CCCl)CCCl)NCCCO1` (stereo not given), the outcome was inactive.

The values are drawn from PubChem BioAssay (EPA / NIEHS).
